Our source for the Potency values is PubChem BioAssay AID1345083 (National Center for Advancing Translational Sciences (NCATS), 2018).

The structures appear in SMILES notation. In all, about 94,000 compounds went through this assay and about 6,200 (6.6%) were called active. Not shown: some 31% with an inconclusive outcome. The call rests on the fitted dose curve; in most records, active means well fitted inhibition curve with a large enough effect; inconclusive means small, poorly fitted or top-dose-only effect; inactive means flat fitted curve, though single readings scatter. What follows is part of a selection rich in actives, with near analogues and random picks from the rest. Where a call stands in place of a potency, no number is given.
Potency means the concentration at half of the fitted maximal effect.

This assay in a line: Cytotoxic Profiling in HEK 293 Cell Line of Diverse Libraries Using Quantitative High-Throughput Screening. Further: nearly all actives have a fitted effect of over 60% in size. The conditions noted are these: HEK 293 viability, ATP luminescence (CellTiter-Glo), 48-72 h; series mostly up to 115 µM. The procedure, abridged:
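ATP-coupled CellTiter-Glo luminescence served as viability read-out, recorded 10 min after reagent addition at room temperature. HEK 293 cells, 250 cells/well, had been incubated with pintool-transferred compound for 48 or 72 hr at 37 degree Celsius.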
Take `COC[C@@H]1CN(C(=O)Cn2cc(C)cn2)C[C@H]1c1ccccn1`: the Potency result was “inactive”.
The value for `O=C(NCc1ccncc1)C1CC(=O)N(c2n[nH]c3cccc(F)c23)C1` (stereo not drawn) was “inactive”.
The value for `O=C(COc1ccc(NC(=O)C2CC2)cn1)NCc1ccc(F)cc1F` was “inactive”.
The value for `O=C(NCc1c[nH]c2ncccc12)c1ccccn1` was “inactive”; that for `CN1c2cc(C(=O)Nc3ccccc3)ccc2C(=O)N2CCCCCC21` (stereo not drawn) was 79.4 µM (active); that for `O=C(c1ccccc1)N1CCC2(CC(c3cccnc3)=NO2)C1` (stereo not drawn) was “inactive”.
In the case of `CCn1c(C2CCCNC2)nn(Cc2ccc(C(=O)NC)o2)c1=O` (stereo not drawn), the Potency result is “inactive”.
Turning to `CC(=O)N1CCN(C(=O)c2cc(-c3cccc(F)c3)nc3c2cnn3C)CC1`, the Potency entry was “inactive”.
The value for `Cc1ccccc1CN1Cc2nc(NCc3ccncc3)ccc2OCC1=O` was 89.1 µM (active).
The value for `CN(Cc1ccc(OC(F)(F)F)cc1)C(=O)C1(C)CCOCC1` was “inactive”; that for `CCn1cc(S(=O)(=O)N2C[C@@H](Oc3ccccc3)C[C@@H]2C(=O)N2CCOCC2)cn1` was “inactive”.
To `CC1=C[C@@H](CNC(=O)C2CCCCC2)[C@H](C(C)C)C[C@H]1Cc1nc2ccc(F)cc2[nH]1` belongs 28.2 µM (active); to `CC(C)OCCCNC(=O)c1cc(-c2ccc(C(F)(F)F)cc2)nc2c1cnn2C`, 44.7 µM (active).
Regarding `Cc1ccc(NC(=O)N2CC[C@H]3C(=O)NCCCCCN(Cc4cccnc4)[C@@H]3C2)cc1C`, the Potency entry is “inactive”.
To `CC(=O)N1Cc2ccccc2CC2(CCCN(Cc3ccncc3)C2)C1` (stereo not drawn) belongs “inactive”.
The value for `O=C1CCN(S(=O)(=O)c2cccc(F)c2)CCCC(C(=O)NCc2ccccc2)CCN1` (stereo not drawn) was “inactive”.
To `CCC(C(=O)Nc1ccc2c(c1)CN(Cc1cc(F)cc(F)c1)C(=O)CO2)c1ccccc1` (stereo not drawn) belongs 44.7 µM (active); to `COc1ccccc1Nc1ccnc(N2CCC(NC(=O)NC(C)C)CC2)n1`, “inactive”.
On to `CC(=O)N1CCC(NC[C@H]2O[C@H](Cc3cc(-c4cccc(O)c4)on3)CC[C@@H]2O)CC1`, for which the Potency entry is “inactive”.
To `Cc1nnc([C@H]2CCN(Cc3ccc(F)cc3)C2)o1` belongs “inactive”; to `CN1CCN(C(=O)c2nc3sccn3c2-c2ccc(F)cc2)CC1`, “inactive”.
On to `CNC(=O)c1cc(C)nc2onc(C3CCCN3C(=O)C3CCCC3)c12` (stereo not drawn), for which the Potency result was “inactive”.
The value for `COc1ccc(OC)c(NC(=O)c2cc3n(n2)CC(c2ccc(Cl)cc2)OC3)c1` (stereo not drawn) was “inactive”; that for `O=C(NCC1CC1)c1cn(C2CN(C(=O)Nc3ccccc3)C2)nn1` was “inactive”.
The value for `COc1ccccc1C(=O)NCC1COc2ncncc2C(=O)N1Cc1ccccc1` (stereo not drawn) was “inactive”; that for `COc1ccc(-c2[nH]ncc2CN2CCCC(C(=O)NCc3ccccc3)CCNC(=O)CC2)cc1` (stereo not drawn) was “inactive”; that for `CN(Cc1nccn1C)C(=O)c1cc(CN2CCC(Cc3ccccc3)CC2)on1` was “inactive”.
To `Cc1ccc(CN2CCOCCNC(=O)CC2)o1` belongs “inactive”; to `COc1cc(-c2ccccc2C#N)cc(OC)c1OC`, “inactive”; to `COCCNC(=O)c1cnc2n[nH]c(-c3ccccc3OC)c2n1`, “inactive”.
With `COc1ccc(-c2noc(CN3CCCC(C(=O)c4cccnc4)C3)n2)c(OC)c1OC` (stereo not drawn), the Potency entry is “inactive”.
To `Cc1ccncc1C(=O)N1[C@@H]2CC[C@H]1CC(NC(=O)c1ccc(F)cc1)C2` (stereo partly drawn) belongs “inactive”.
To `Cn1nc(C(=O)N2CCC(N3C(=O)C(O)C34CCCCC4)CC2)c2ccccc21` (stereo not drawn) belongs “inactive”.
For `Cn1cc(C#N)cc1-c1nc(COc2ccccc2)nn1CC(F)(F)F`, the Potency entry is “inactive”.
To `O=C(CC1CCCCC1)Nc1ccc(-c2nnc3n2CCCC3)cc1` belongs “inactive”; to `Cc1cnc(C2CCC2)n1CC1CCN(C(=O)c2ccncc2)C1` (stereo not drawn), “inactive”; to `CCCCCC(=O)N1CC[C@H]2COC(=O)N2c2cc(F)ccc2C1`, “inactive”.
The value for `COC(=O)N1CCN2C[C@@H](C(N)=O)[C@H](c3ccccc3)[C@H]2C1` was “inactive”; that for `Cc1cc2nc3n(c(=O)c2n1CC(=O)Nc1ccc(Br)cc1)CCCC3` was “inactive”.
The value for `O=C(NCc1cccc(C(F)(F)F)c1)c1nn(CCOc2ccccc2)c2c1CNCC2` was 28.2 µM (active); that for `COc1ccc(OCc2nc(C)c(CCO)c(=O)n2CC(=O)NCc2ccc(F)cc2)cc1` was “inactive”.
On to `Cc1cnc(CC2CCN(S(=O)(=O)c3ccc(C#N)cc3)C2)n1Cc1ccccc1` (stereo not drawn), for which the Potency was 44.7 µM (active).
To `O=C(Nc1ccc(Oc2ccccc2)cc1)O[C@@H]1CO[C@H]2[C@@H]1OC[C@@H]2NS(=O)(=O)c1cccs1` belongs 39.8 µM (active); to `CC(=O)NCCC(=O)N1Cc2ccccc2CC2(CCCCN2CC2CCNC2)C1` (stereo not drawn), “inactive”; to `Cn1cnc(S(=O)(=O)N2CCC(c3noc(-c4ccccc4)n3)C2)c1` (stereo not drawn), “inactive”.
Take `O=C(Nc1ccccc1Cl)N1CCC(Oc2ncccc2C(=O)N2CCCCC2)C1` (stereo not drawn): the Potency entry was “inactive”.
The value for `CN1C[C@H](NS(C)(=O)=O)CCC[C@@H](C(=O)N(C)Cc2cccnc2)CC1=O` was “inactive”; that for `COc1ccc(CNC(=O)N2CCC3(CC2)CC(OCC2CC2)CCO3)cc1` (stereo not drawn) was “inactive”; that for `Cc1cc(C(=O)NCC2Cn3cccc3C(=O)N2CC(C)C)n(C)n1` (stereo not drawn) was “inactive”.
To `Cc1cccc(OCCc2noc(C3CCCN(Cc4ccccc4C#N)C3)n2)c1` (stereo not drawn) belongs 89.1 µM (active); to `COCc1nc(C2CCN(C(=O)c3ccn[nH]3)C2)no1` (stereo not drawn), “inactive”.
The value for `CCOc1ccc(NC(=O)N2CCC3(CC2)SCC(=O)N3Cc2ccco2)cc1` was “inactive”; that for `Cc1cnc(CCNC(=O)c2cn(C)cn2)n1C1CC1` was “inactive”; that for `CC(=O)c1ccc(NC(=O)O[C@@H]2CO[C@H]3[C@@H]2OC[C@@H]3Nc2nccc(-c3ccco3)n2)cc1` was 22.4 µM (active).
As for `Cc1cc(C)n(-c2ccc(NC(=O)CC[C@H]3NC(=O)c4ccccc4NC3=O)cc2)n1`, the Potency entry is “inactive”.
The value for `O=C(NCCNC(=O)c1ccccc1F)c1ccc(-c2cccc(C(F)(F)F)c2)cc1` was “inactive”; that for `CC1=C[C@@H](CN(CC2CC2)CC2CC2)[C@H](C(C)C)C[C@H]1Cc1nc2c(C)cccc2[nH]1` was 89.1 µM (active).
Consider `CCc1nc(-c2c3n(c(=O)n(CC(=O)Nc4ccc(C)cc4)c2=O)CCCCC3)no1`, for which the Potency entry was “inactive”.
